Measured values reported in PubChem BioAssay (Tox21).
Records with an inconclusive call do not appear. Active and inactive are the calls of the source. The call rests on the fitted dose curve; in most records, active means well fitted cell-killing curve with a large enough effect in the repeat runs; inconclusive means weak or mixed curves, or effect the other way; inactive means flat fitted curve, though single readings scatter.

Test: qHTS assay to identify small molecule antagonists of the androgen receptor (AR) signaling pathway using the MDA cell line - cell viability counter screen (AID 743041; further: nearly all actives have a fitted effect of over 45% in size)
Conditions: MDA-kb2 viability, CellTiter-Fluor, 16 h, cells co-treated with R1881 androgen agonist; series mostly up to 70.3 µM
How it was run: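 Cytotoxicity counter screen: MDA-kb2 AR-luc cells, compound + R1881, 16 h, 37C, 0% CO2; CellTiter-Fluor added at 15.5 h, fluorescence read after 30 min.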

SMILES | outcome
CCCCOC(=O)c1ccccc1C(=O)OCCCC | inactive
CCC12COCN1COC2 | inactive
CN(N=O)c1ccccc1 | inactive
[O-][Cl+2]([O-])O | inactive
ClCCBr | inactive
CCOP(=S)(OCC)Oc1cnc2ccccc2n1 | inactive
Clc1ccc(Cl)cc1 | inactive
Cc1ccccc1O | inactive
C#CC(C)(C)NC(=O)c1cc(Cl)cc(Cl)c1 | inactive
CC(C)C1(C)N=C(c2nc3ccccc3cc2C(=O)O)NC1=O (configuration not stated) | inactive
Nc1c(Cl)c(Cl)nc(C(=O)O)c1Cl | inactive
Nc1ccc(Oc2ccc(N)cc2)cc1 | inactive
c1ccc(OP(Oc2ccccc2)Oc2ccccc2)cc1 | inactive
Cn1cc(-c2ccccc2)c(=O)c(-c2cccc(C(F)(F)F)c2)c1 | inactive
CCOP(=S)(OCC)SCCSCC | inactive
CC(C)(Cl)Cl | inactive
COP(N)(=O)SC (configuration not stated) | inactive
CCC[CH2][Sn]([Cl])([Cl])[Cl] | inactive
CCN(CC)CCO | inactive

SMILES | outcome
CCCC1COC(Cn2cncn2)(c2ccc(Cl)cc2Cl)O1 (configuration not stated) | inactive
C=CC(N)=O | inactive
Clc1ccccc1Cl | inactive
CCC(C)(CC)c1cc(NC(=O)c2c(OC)cccc2OC)on1 | inactive
CON(C)C(=O)Nc1ccc(Cl)c(Cl)c1 | inactive
CC(C)N1C(=O)c2ccccc2NS1(=O)=O | inactive
COc1ccc2c3c1O[C@H]1[C@@H](O)C=C[C@H]4[C@@H](C2)N(C)CC[C@@]341 | inactive
O=c1[nH]c2ccccc2c(=O)o1 | inactive
CCCCCCCCCCCC#N | inactive
Cc1ccc(N)cc1N | inactive
CCOC(=O)c1ccccc1C(=O)OCC | inactive
O=C(O)c1ccccn1 | inactive
CC(C)(C)OOC(=O)c1ccccc1 | inactive
O=[N+]([O-])c1ccc(Oc2ccc(Cl)cc2Cl)cc1 | inactive
CN=C=S | inactive
CN(C)CCO | inactive
Cc1cc(-c2cc(C)c(N)c(C)c2)cc(C)c1N | inactive
Nc1ccccc1C(=O)O | inactive
